Reference: PubChem BioAssay AID1159580 (chemical genetic matrix, 2015)
Out of some 5,500 compounds screened, about 2,000 (36%) were called active. Not shown: some 18% with an inconclusive outcome. Rule as the data show it: active = normalized growth mostly below about 0.91 (no sharp cut-off); inconclusive = no clear call, values can overlap the other calls; inactive = mostly above about 0.92. The list shows a part of the results.

Experiment: chemical genetic growth profiling, strain panel (AID 1159580);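 also: tested at 20 µM; growth read once vehicle control cultures reached saturation at 30 °C; 1 = growth at the plate median or of vehicle wells; lower values mean less growth of the strain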
Settings: growth OD

Measured: normalized growth

CC(C)CCCC(C)C1CCC2C3=CC[C@H]4C[C@@H](O)CC[C@]4(C)C3CC[C@@]21C (some centres not stated)
inactive: S. cerevisiae deletion strains, locus YJR066W, strain TOR1, active compounds read low 0.943 | S. cerevisiae deletion strains, locus YJR075W, strain HOC1, active compounds read low 0.995 | S. cerevisiae deletion strains, locus YKL009W, strain mrt4, active compounds read low 0.997 | S. cerevisiae deletion strains, locus YKL068W, active compounds read low 1 | S. cerevisiae deletion strains, locus YKL085W, strain MDH1 (second series), active compounds read low 0.988 | S. cerevisiae deletion strains, locus YKL085W, strain MDH1, active compounds read low 0.988 | S. cerevisiae deletion strains, locus YKL160W, strain elf1, active compounds read low 0.964 | S. cerevisiae deletion strains, locus YKR001C, strain vps1, active compounds read low 0.983 | S. cerevisiae deletion strains, locus YKR026C, strain gcn3, active compounds read low 0.999 | S. cerevisiae deletion strains, locus YKR091W, strain srl3, active compounds read low 0.967 | S. cerevisiae deletion strains, locus YLL001W, strain dnm1, active compounds read low 0.988 | S. cerevisiae deletion strains, locus YLL026W, active compounds read low 0.988 | S. cerevisiae deletion strains, locus YLL041C, strain sdh2, active compounds read low 0.975 | S. cerevisiae deletion strains, locus YLR027C, strain aat2, active compounds read low 0.982 | S. cerevisiae deletion strains, locus YLR039C, strain RIC1, active compounds read low 0.828 | S. cerevisiae deletion strains, locus YLR058C, strain SHM2, active compounds read low 1.02 | S. cerevisiae deletion strains, locus YLR102C, strain apc9, active compounds read low 0.99 | S. cerevisiae deletion strains, locus YLR113W, strain HOG1, active compounds read low 1.03 | S. cerevisiae deletion strains, locus YLR221C, strain rsa3, active compounds read low 0.946 | S. cerevisiae deletion strains, locus YLR258W, strain gsy2, active compounds read low 1 | S. cerevisiae deletion strains, locus YLR262C, strain YPT6 (second series), active compounds read low 0.859 | S. cerevisiae deletion strains, locus YLR262C, strain YPT6, active compounds read low 0.816 | S. cerevisiae deletion strains, locus YLR268W, strain sec22, active compounds read low 0.978 | S. cerevisiae deletion strains, locus YLR320W, strain mms22, active compounds read low 0.952 | S. cerevisiae deletion strains, locus YLR330W, strain CHS5, active compounds read low 1.04 | S. cerevisiae deletion strains, locus YLR342W, strain FKS1 (second series), active compounds read low 1.04 | S. cerevisiae deletion strains, locus YLR342W, strain FKS1, active compounds read low 0.994 | S. cerevisiae deletion strains, locus YLR357W, strain rsc2, active compounds read low 1.04 | S. cerevisiae deletion strains, locus YLR370C, strain arc18, active compounds read low 0.964 | S. cerevisiae deletion strains, locus YLR371W, strain rom2, active compounds read low 0.998 | S. cerevisiae deletion strains, locus YLR384C, strain iki3, active compounds read low 0.985 | S. cerevisiae deletion strains, locus YLR418C, strain cdc73, active compounds read low 0.943 | S. cerevisiae deletion strains, locus YML016C, strain PPZ1, active compounds read low 1.01 | S. cerevisiae deletion strains, locus YML032C, strain rad52, active compounds read low 1 | S. cerevisiae deletion strains, locus YML120C, strain ndi1, active compounds read low 0.965 | S. cerevisiae deletion strains, locus YML124C, strain tub3, active compounds read low 0.996 | S. cerevisiae deletion strains, locus YMR058W, strain fet3, active compounds read low 0.965 | S. cerevisiae deletion strains, locus YMR078C, strain ctf18, active compounds read low 0.989 | S. cerevisiae deletion strains, locus YMR125W, strain sto1, active compounds read low 1 | S. cerevisiae deletion strains, locus YMR129W, active compounds read low 0.992 | S. cerevisiae deletion strains, locus YMR205C, strain PFK2, active compounds read low 1 | S. cerevisiae deletion strains, locus YMR223W, strain ubp8, active compounds read low 0.99 | S. cerevisiae deletion strains, locus YMR231W, strain pep5, active compounds read low 0.991 | S. cerevisiae deletion strains, locus YMR263W, strain SAP30, active compounds read low 1.03 | S. cerevisiae deletion strains, locus YMR307W, strain GAS1, active compounds read low 1.05 | S. cerevisiae deletion strains, locus YNL067W, strain RPL9B, active compounds read low 0.991 | S. cerevisiae deletion strains, locus YNL071W, strain lat1, active compounds read low 0.932 | S. cerevisiae deletion strains, locus YNL183C, strain NPR1, active compounds read low 0.939 | S. cerevisiae deletion strains, locus YNL209W, strain ssb2, active compounds read low 0.987 | S. cerevisiae deletion strains, locus YNL233W, strain BNI4, active compounds read low 0.984 | S. cerevisiae deletion strains, locus YNL248C, strain rpa49, active compounds read low 0.922 | S. cerevisiae deletion strains, locus YNL250W, strain rad50, active compounds read low 0.999 | S. cerevisiae deletion strains, locus YNL271C, strain bni1, active compounds read low 0.994 | S. cerevisiae deletion strains, locus YNL298W, strain CLA4, active compounds read low 0.985 | S. cerevisiae deletion strains, locus YNL307C, strain MCK1, active compounds read low 0.996 | S. cerevisiae deletion strains, locus YNL322C, strain KRE1 (second series), active compounds read low 0.98 | S. cerevisiae deletion strains, locus YNR049C, strain mso1, active compounds read low 0.982 | S. cerevisiae deletion strains, locus YNR052C, strain pop2, active compounds read low 0.984 | S. cerevisiae deletion strains, locus YOL012C, strain htz1 0.805 | S. cerevisiae deletion strains, locus YOL147C, strain pex11, active compounds read low 0.994 | S. cerevisiae deletion strains, locus YOR001W, strain rrp6, active compounds read low 0.946 | S. cerevisiae deletion strains, locus YOR061W, strain CKA2, active compounds read low 1.01 | S. cerevisiae deletion strains, locus YOR069W, strain VPS5, active compounds read low 1.01 | S. cerevisiae deletion strains, locus YOR070C, strain gyp1, active compounds read low 0.985 | S. cerevisiae deletion strains, locus YOR080W, strain dia2, active compounds read low 0.981 | S. cerevisiae deletion strains, locus YOR083W, strain WHI5, active compounds read low 0.947 | S. cerevisiae deletion strains, locus YOR106W, strain vam3, active compounds read low 0.935 | S. cerevisiae deletion strains, locus YOR136W, strain idh2, active compounds read low 0.993 | S. cerevisiae deletion strains, locus YOR144C, strain elg1, active compounds read low 0.998 | S. cerevisiae deletion strains, locus YOR184W, strain ser1, active compounds read low 0.969 | S. cerevisiae deletion strains, locus YOR231W, strain MKK1, active compounds read low 0.976 | S. cerevisiae deletion strains, locus YOR265W, strain rbl2, active compounds read low 0.985 | S. cerevisiae deletion strains, locus YOR270C, strain vph1, active compounds read low 0.794 | S. cerevisiae deletion strains, locus YOR290C, strain snf2, active compounds read low 1.01 | S. cerevisiae deletion strains, locus YOR316C, strain cot1, active compounds read low 0.988 | S. cerevisiae deletion strains, locus YPL051W, strain arl3, active compounds read low 0.951 | S. cerevisiae deletion strains, locus YPL078C, strain atp4, active compounds read low 0.925 | S. cerevisiae deletion strains, locus YPL106C, strain sse1, active compounds read low 1.03 | S. cerevisiae deletion strains, locus YPL240C, strain hsp82, active compounds read low 0.97 | S. cerevisiae deletion strains, locus YPL241C, strain CIN2, active compounds read low 1.01 | S. cerevisiae deletion strains, locus YPL256C, strain CLN2, active compounds read low 1 | S. cerevisiae deletion strains, locus YPR119W, strain clb2, active compounds read low 0.99 | S. cerevisiae deletion strains, locus YPR141C, strain kar3, active compounds read low 0.994 | S. cerevisiae deletion strains, locus YPR163C, strain tif3, active compounds read low 0.994 | S. cerevisiae deletion strains, locus YPR167C, strain met16, active compounds read low 1.01 | S. cerevisiae deletion strains, strain wtn01, active compounds read low 0.97 | S. cerevisiae strains, strain wild type, active compounds read low 1.04
